# Compounds without any hit were thinned out: in the full panel of roughly 83,000, 20% have a hit.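 The endpoint reported here, percent growth, reads 100 for growth as untreated, 0 for no net growth and -100 for all cells dead.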 Unmarked numbers belong to inactive results. Activity calls are given as the source filed them. How the source made its calls: active means growth percent below 10; inactive means the rest.
# What was measured:
# Test in all cases: NCI-60 one-dose screen, 48 h (100 = growth as untreated, 0 = no growth, -100 = all killed)
# Details in all cases: 10 µM unless noted
# EKVX NSCLC = system: EKVX NSCLC
# SN12C renal = system: SN12C renal
# UO-31 renal = system: UO-31 renal
# TK-10 renal = system: TK-10 renal
# ACHN renal = system: ACHN renal
# CAKI-1 renal = system: CAKI-1 renal
# A498 renal = system: A498 renal
# CCRF-CEM leukemia = system: CCRF-CEM leukemia
# MOLT-4 leukemia = system: MOLT-4 leukemia
SMILES,growth (EKVX NSCLC),growth (SN12C renal),growth (UO-31 renal),growth (TK-10 renal),growth (ACHN renal),growth (CAKI-1 renal),growth (A498 renal),growth (CCRF-CEM leukemia),growth (MOLT-4 leukemia)
O=c1oc2ccc(Cl)cc2c(=O)n1-c1ccc(Cl)cc1F,9.78% (active),2.13% (active),6.59% (active),6.66% (active),4.37% (active),-16.8% (active),-71.7% (active),5.21% (active),-25.1% (active)
CC1=C(C(=O)OCC2CCN(C(=O)OC(C)(C)C)CC2)[C@@H](c2cccc(C#N)c2)C2=C(CC(C)(C)CC2=O)N1,63.7%,42.7%,42.1%,68.5%,38.5%,38.4%,75.3%,36.8%,12.5%
O=C1c2ccccc2C(=O)c2c1ccc1[nH]c(CCl)nc21,72.5%,-1.77% (active),22.7%,30.9%,10.7%,7.26% (active),16.3%,-12.5% (active),–
NCCNc1nc2ccc(F)cc2c2c(=O)c3cc(F)ccc3sc12,75.9%,46.3%,35.6%,59.1%,31.6%,22.5%,41.2%,20.7%,5.51% (active)
O=c1oc2ccc(F)cc2c(=O)n1-c1ccc(Br)cc1F,7.09% (active),-4.08% (active),5.26% (active),3.34% (active),2.25% (active),-14.8% (active),-55.4% (active),11.1%,-7.7% (active)
O=C(Nc1ccc(I)cc1F)c1cc(Br)ccc1O,6.95% (active),3.31% (active),8.84% (active),1.98% (active),4.42% (active),-18.9% (active),-62.1% (active),7.25% (active),-12.2% (active)
O=c1oc2ccc(F)cc2c(=O)n1-c1ccc(I)cc1F,9.58% (active),-3.72% (active),2.62% (active),0.748% (active),1.58% (active),-19.2% (active),-61.4% (active),12%,-0.279% (active)
O=C(Nc1ccc(F)cc1F)c1cc(I)ccc1O,55.8%,8.12% (active),2.51% (active),23.1%,11%,-17.5% (active),-33.2% (active),14.1%,7.29% (active)
CCOC(=O)c1c(C=O)nc2ccccc2c1/C=C/c1ccc(Cl)cc1,81.6%,96.7%,72.7%,122%,89.1%,89.6%,103%,76.6%,78.9%
O=C(Nc1ccc(Cl)cc1F)c1cc(Br)ccc1O,9.24% (active),1.01% (active),5.96% (active),5.64% (active),2.84% (active),-10.7% (active),-62.9% (active),15.1%,0.561% (active)
CN1CCN(Cc2ccc(NC(=O)c3cncc(C#Cc4nc(N)nc5[nH]ncc45)c3)cc2C(F)(F)F)CC1,109%,89.7%,122%,126%,99.8%,66.5%,102%,5.35% (active),–
O=C1NC(=O)C(=Cc2cn(Cc3cn(Cc4ccc(Cl)cc4Cl)nn3)c3ccccc23)C(=O)N1,104%,90.4%,63.9%,68.8%,102%,56.3%,38.3%,76.4%,84.6%
O=c1oc2ccc(I)cc2c(=O)n1-c1ccc(F)cc1F,59.2%,10.9%,7.61% (active),11.6%,19.6%,-17.5% (active),-43.9% (active),17.2%,13.8%
O=C(Nc1ccc(F)cc1F)c1cc(Cl)ccc1O,34.2%,2.94% (active),-0.334% (active),17.4%,4.87% (active),-14.7% (active),-34.4% (active),15.4%,8.79% (active)
O=C(COc1cc(O)c2c(=O)cc(-c3ccccc3)oc2c1)Nc1ccccc1C(F)(F)F,51.4%,27.7%,17.1%,-13.9% (active),17.8%,22.3%,55.9%,58.6%,52.1%
O=C(Nc1ccc(Cl)cc1F)c1cc(I)ccc1O,77%,29.5%,34%,15.8%,34.3%,22.8%,-28.2% (active),29.9%,31.7%
COc1c(B(O)O)cccc1-c1nc2ccc3n[nH]c(F)c3c2c2c1CCCC2,93%,62.6%,41.5%,35.7%,65.9%,0.82% (active),65.7%,38.8%,37.8%
COc1cccc(/C=C/C(=O)c2c(C)nc3ccccc3c2/C=C/c2ccccc2)c1OC,50.8%,31.1%,48.8%,61.6%,31.4%,39.2%,58.1%,13%,4.78% (active)
O=C(CCc1nnc2sc(COc3ccccc3)nn12)c1nc2ncccc2[nH]1,102%,96.3%,69%,124%,107%,84.4%,66.8%,118%,113%
O=c1oc2ccc(-c3ccc(F)cc3F)cc2c(=O)n1-c1ccc(Cl)c(C(F)(F)F)c1,55.4%,11.2%,75.6%,15.8%,18.2%,-8.76% (active),-43.5% (active),13.2%,6.67% (active)
CC[C@]1(O)C[C@@H]2CN(CCc3c([nH]c4ccccc34)[C@@](C(=O)OC)(c3cc4c(cc3OC)N(C)[C@H]3[C@@](O)(C(=O)OC)[C@H](OC(C)=O)[C@]5(CC)C=CCN6CC[C@]43[C@@H]65)C2)C1,38.8%,27%,41.6%,45.5%,30.1%,4.83% (active),-12.5% (active),13.8%,26.5%
O=C(Nc1ccc(I)cc1F)c1cc(F)ccc1O,5.82% (active),0.104% (active),6.41% (active),-0.353% (active),2.56% (active),-24.8% (active),-58.9% (active),6.38% (active),-16.4% (active)
O=c1oc2ccc(Cl)cc2c(=O)n1-c1ccc(F)cc1F,36.2%,4.19% (active),-1.33% (active),21%,4.18% (active),-14% (active),-35.4% (active),13.7%,9.73% (active)
COc1ccc(C2Nc3nc(OC)n(C)c(=O)c3N=C3c4ccccc4C(=O)C32)cc1 (configuration not stated),81.9%,86.6%,94.2%,124%,85.3%,54.4%,105%,87.9%,77.3%
Cc1nc2ccccc2c(/C=C/c2ccc(F)cc2)c1C(N)=O,94.8%,102%,80.9%,134%,100%,87.2%,89.2%,93.6%,111%
CC1=C(C(=O)OCC2CCN(C(=O)OC(C)(C)C)CC2)[C@H](c2cccc(C#N)c2)C2=C(CC(C)(C)CC2=O)N1,62.6%,52.9%,57.8%,69.7%,35.4%,52.4%,68.3%,40.5%,25.3%
COc1c(B(O)O)cccc1-c1nc2ccc3[nH]ncc3c2c2c1C1CCC2C1 (configuration not stated),101%,59.8%,29.3%,44.2%,63.2%,1.43% (active),87.2%,20.5%,–
COc1cc(/C=C/C(=O)c2c(C)nc3ccccc3c2/C=C/c2ccccc2)cc(OC)c1OC,26.9%,11.1%,27.4%,10.1%,-27.4% (active),30.8%,40.6%,4.76% (active),-0.744% (active)
O=C(Nc1ccc(F)cc1F)c1cc(Br)ccc1O,8.29% (active),-7.89% (active),1.12% (active),2.49% (active),1.37% (active),-26.3% (active),-49.5% (active),10.6%,0.366% (active)
Cn1cc([C@@H]2Nc3ccc4[nH]ncc4c3[C@H]3[C@H]4CCC(C4)[C@H]32)c(C(F)(F)F)n1,67.1%,50.6%,49.6%,65.6%,50.5%,35.3%,8.35% (active),27.6%,29.4%
